# Pf growth 96h – P. falciparum growth inhibition at 96 hours; P. falciparum luciferase reporter growth, 96 h; Potency, µM (series often up to 28.7 µM), for inactives: top-dose activity change, negative = inhibition, usual class: inhibitors; 6.9% of 320,000 active; further: potency means the concentration at half of the fitted maximal effect; on the % scale 0 is the no-effect control and ±100 the full control effect
#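 Plates of compound plus infected erythrocytes (2% hematocrit, 0.05% parasitemia final) incubate 96 hours, 37 C, 5% CO2. Detection reagent added; reduced luminescence from the parasites' luciferase reporter flags inhibition.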
# HCV inhibitor – HCV inhibition; 3.4% of 340,000 active; Huh7.5.1 HCVcc-Cre infection, luciferase reporter, 44 h; Potency, µM (series often up to 41.8 µM), for inactives: at the top dose activity change, negative = inhibition, most hits filed as inhibitors; further: potency means the concentration at half of the fitted maximal effect; on the % scale 0 is the no-effect control and ±100 the full control effect
#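 Compounds are dispensed onto cells plated 4 h earlier at 1,000 per well, with HCVcc-Cre virus (about 0.5 moi) added next. Following 44 h of culture, luminescent signal is measured for 15 sec after 15 min with substrate at room temperature.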
# Pf growth 48h – inhibits P. falciparum growth in the first generation, 48 h. P. falciparum luciferase growth in erythrocytes, 48 h. 5.9% of 310,000 active. Potency, µM (highest dose often 28.7 µM), for inactives: at the top dose activity change, negative = inhibition, usual class: inhibitors; further: potency means the concentration at half of the fitted maximal effect; on the % scale 0 is the no-effect control and ±100 the full control effect
#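 Luciferase-expressing parasites in RBCs, 2% Hct / 0.1% parasitemia final; RPMI 1640 + 0.5% Albumax; 37 C, 5% CO2, one generation; luminescence read-out, lower signal = inhibition.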
# Cycloheximide cs – affects cycloheximide protein synthesis inhibition readout, counter-screen. cell reporter, cycloheximide protein synthesis inhibition counterscreen. max response, %. 12% of 300,000 active. AID 2314; in the data active means max response mostly above about 13%, no sharp cut-off; inactive means mostly below about 14%; further: read at 38.3 µM for the half of the compounds with a filed dose; 0% is about no effect
# Shiga toxin inh – Shiga toxin inhibition; Vero cells, Shiga toxin protein synthesis inhibition reporter; inhibition, % at 38.7 µM; 9.2% of 290,000 active; in the data active means inhibition mostly above about 28%, no sharp cut-off; inactive means mostly below about 43%; further: 0% is about no effect
# HCMV inh – inhibitors of human cytomegalovirus. HFF cells, HCMV-luciferase reporter, 72 h; active compounds read low. activity change, negative = inhibition, % at 57.5 µM. 4.5% of 410,000 active; in the data active means activity change below about -60%; inconclusive means no clear call, values can overlap the other calls; inactive means above about -39%; further: on the % scale 0 is the no-effect control and ±100 the full control effect
#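 Human foreskin fibroblasts infected with luciferase-reporter HCMV at MOI 1 PFU/cell, compounds at two doses. Luciferase measured 72 h post infection; normalized to buffer-only basal and Salinomycin (10uM) controls.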
# Starred values were filed as active, the others as inactive; u = inconclusive; x = no result shown; + = active, no number; [ ] = dose if it differs, or a comment. Most compounds without a hit are left out; they make up all but 21% or so of the library. Unless noted, the call rests on the fitted dose curve; in most records, active means well fitted inhibition curve with a large enough effect; inconclusive means small, poorly fitted or top-dose-only effect, or another doubt; inactive means no such curve, though single readings can be large or run the other way.
SMILES,Pf growth 96h,HCV inhibitor,Pf growth 48h,Cycloheximide cs,Shiga toxin inh,HCMV inh
Cn1cc(C(=O)Nc2cccc(F)c2)cn1,52%,12%,26%,3,-11,-5
OC[C@@H]1CC[C@@H](Cc2ccc(-c3ccccc3)cc2)O1,x,u,x,x,x,51
CC(C)c1ccc(NC(=O)C(c2ccccc2)N(C)C(=O)CCc2c[nH]c3ccccc23)cc1 (stereo not given),x,u,x,x,x,73
COc1cc(CC(=O)NCC2COc3ccccc3O2)cc(OC)c1OC (stereo not given),3%,-10%,-5%,0,-4,110
N#C/C(=C\c1cc2c(cc1Br)OCO2)C(=O)NCC1CCCO1 (stereo not given),7%,15%,17%,-2,-13,26
Cc1ccc(OCC(=O)Nc2cc(S(=O)(=O)N3CCCCC3)ccc2N2CCN(C)CC2)c(C)c1,1.5µM*,u,2.3µM*,x,x,5
Cc1ccc(Cl)c2c1NC(=O)C2(O)CC(=O)c1ccccc1O (stereo not given),9.3µM*,10%,-28%,-5,15,50
COc1ccc(C(=O)Nc2nc3ccc(S(C)(=O)=O)cc3s2)cc1OC,5.9µM*,u,15%,-3,-4,-26
COc1cccc(NC(=O)[C@H](CC(C)C)NC(=O)N2CCn3c2nc2ccccc23)c1,5.9µM*,-17%,u,-8,-6,40
Cc1nc2cccnc2n1-c1cccc(C(=O)NCCc2ccc(S(N)(=O)=O)cc2)c1,x,x,x,x,x,42
CCOC(=O)c1cc(-c2ccccc2)n(-c2cccc(C(=O)Nc3ccc(OC)cc3)c2)c1C,x,x,x,x,x,+
CCN(CC(=O)Nc1ccc(OC)cc1)C(=O)Cc1cccs1,3%,-2%,3%,x,x,0
CC(=O)Nc1cc(C)c2nc(NC(C)=O)sc2c1,59%,1%,191%,30*,60*,67
CCCCCSc1nc(N2CCOCC2)c2c(c1C#N)CC(C)(C)OC2,u,16%,9.3µM*,-1,-10,-9
CCCS(=O)(=O)NC(=O)C1(C)CCCN(C(=O)CCc2cccs2)C1 (stereo not given),x,x,x,x,x,-13
Cc1cc(C)c2nc(N3C(=O)C(O)=C(C(=O)c4ccco4)C3c3ccc(O)cc3)sc2c1 (stereo not given),-24%,33%,u,x,x,77
N#C/C(N=Nc1ccccc1O)=N\Nc1ccccc1O,u,11µM*,u,x,x,-99*
C/C(=C\C(=O)c1ccccc1)Nc1ccc2c(c1)OCO2,u,3.2µM*,167%,37*,50*,37
COc1cc(/C=C(\C#N)c2ccccn2)ccc1OCc1ccc(Cl)cc1,5.2µM*,u,6.6µM*,8,38,-22
CN(C)C(CNC(=O)CSc1nc2sc3c(c2c(=O)n1C)CCCC3)c1ccccc1 (stereo not given),12µM*,u,u,x,x,-27
Cc1ccccc1OCCCn1c(CO)nc2ccccc21,u,3%,0%,18*,71*,38
CCSC(SCC)[C@H](O)[C@@H](O)[C@H](O)[C@H](O)CO,7%,0%[8.37 µM],10%,-3,-11,-65*
CC(=O)c1cccc(OCC(=O)N2CCCc3ccccc32)c1,1%,-5%,-14%,23*,32,16
O=C1CN(C(=O)c2ccc3nc(Cc4cccc(Cl)c4)oc3c2)CCN1,u,5%,7%,-1,-15,4
O=C(O)C1CCC(Cn2c(SCc3cc(=O)n4ccccc4n3)nc3ccsc3c2=O)CC1 (stereo not given),u,29%,u,-4,-4,1
SMILES,Pf growth 96h,HCV inhibitor,Pf growth 48h,Cycloheximide cs,Shiga toxin inh,HCMV inh
CCN1C/C(=C\c2cc(OC)c(OC)c(OC)c2)C2=NN(c3ccccc3)C(c3cc(OC)c(OC)c(OC)c3)C2C1 (stereo not given),x,-9%,x,x,x,135
Cc1cc(=O)n2[nH]c(-c3ccc(Cl)cc3)cc2n1,u,17%,u,36*,82*,34
O=C1C(=O)N(Cc2cccnc2)C(c2ccccn2)/C1=C(/O)c1ccc(Br)cc1 (stereo not given),0%,20%,12%,-2,21,-5
CCOC(=O)c1cn2nc(Oc3ccccc3)ccc2n1,128%,8%,111%,71*,93*,3
COc1ccccc1OCC(=O)Nc1ccc(N2CCOCC2)cc1N1CCOCC1,u,-3%,2%,x,x,32
Cc1cc2c(C)nc(-c3ccccc3)nc2o1,11%,3.5µM*,195%,39*,107*,30
CC(C)C[C@H]1CNC(=O)C(=O)N1CC1CCN(CCc2ccccc2)CC1,x,x,x,x,x,4
CCNC(=O)COC(=O)c1cc(C)nc2ccccc12,31%,3%,-13%,-1,-2,-3
O=C(NCc1nnc(SCC(=O)N2CCc3ccccc32)o1)c1ccco1,u,21%,-1%,-7,-20,29
COc1cc2[nH]c3c(N4CCN(c5ccccn5)CC4)ncnc3c2cc1OC,15µM*,6.3µM*,9.3µM*,-4,-8,x

# Source: PubChem (National Center for Advancing Translational Sciences (NCATS))
